# PubChem BioAssay (EPA / NIEHS)
# Where “and” joins values, the source holds several entries; their conditions need not be identical. Identical values can stand only once. Results filed as inconclusive are left out. Some structures have more than one record in an assay (separate samples or runs), and their calls can disagree. Calls of active or inactive are those of the source. The calls were made as follows, unless noted: active = hit-call score of the fitted dose curve at least 0.9, where 1 is the maximum; inactive = score below 0.9.
# Experiments:
# [1] = BSK_BT_PBMCCytotoxicity: PBMC Cytotoxicity Assessment in the BioMAP Diversity Plus: BT Assay (AID 2284225); conditions: primary human B cells with PBMC;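 also: PBMC viability measured by Alamar Blue dye reduction fluorescence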
# Summary of the method: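 75,000 cells/well; cpd 1 h → SEB + TSST-1 (20 ng/mL final each) → 90 h → Alamar Blue 6 h → fluor. 546/580 nm. DMSO = neg. control/baseline.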
# [2] = read-out: Secreted IgG (sIgG), gene 3500; assay: BSK_BT_sIgG: BioMAP Diversity Plus: BT Assay for Secreted IgG (sIgG) Biomarker Activity (AID 2284226); conditions: primary human B cells with PBMC
# Summary of the method: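 Secreted IgG from a human primary B cell–PBMC co-culture was measured by ELISA 24 hours after dosing, with DMSO defining baseline activity.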
# [3] = BSK_BT_Bcell_Proliferation: Viability Assessment in the BioMAP Diversity Plus: BT Assay for B cell Proliferation (AID 2284227); conditions: primary human B cells with PBMC
# Summary of the method: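 Human B cell/PBMC co-culture; test chemical added; 72 h; TCA fix (10%), 0.1% SRB stain, A560 for total protein as a proliferation read-out; positive-direction fit vs DMSO baseline.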
# [4] = read-out: Interleukin 6 (IL6), IL6 (gene 3569); assay: BSK_BT_xIL6: BioMAP Diversity Plus: BT Assay for Interleukin 6 (IL6) Biomarker Activity (AID 2284228); conditions: primary human B cells with PBMC
# Summary of the method: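 Human B cell/PBMC co-culture; secreted IL-6 quantified by Luminex xMAP 24 h after chemical dosing, fitted relative to DMSO. Parallel PBMC viability by Alamar Blue after 1 h pretreatment, 20 ng/mL SEB and TSST-1, 90 h incubation.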
# [5] = read-out: Interleukin 17A (IL17A), IL17A (gene 3605); assay: BSK_BT_xIL17A: BioMAP Diversity Plus: BT Assay for Interleukin 17A (IL17A) Biomarker Activity (AID 2284229); conditions: primary human B cells with PBMC
# Summary of the method: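 Co-culture of human B cells and PBMC, dosed for 24 h in 96-well format. Secreted IL-17A measured with Luminex xMAP; gain-direction fitting against DMSO as baseline.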
# [6] = read-out: Tumor necrosis factor (Homo sapiens) (UniProt P01375); assay: BSK_BT_xTNFa: BioMAP Diversity Plus: BT Assay for Tumor necrosis factor alpha (TNF-alpha) Biomarker Activity (AID 2284230); conditions: primary human B cells with PBMC
# Summary of the method: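 Read-out: Luminex xMAP quantitation of secreted TNF-alpha from a B cell/PBMC co-culture 24 h after compound addition. Signal analysed relative to DMSO vehicle, positive fitting direction.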
# [7] = read-out: Vascular cell adhesion molecule 1 (VCAM1), VCAM1 (gene 7412); assay: BSK_MyoF_VCAM1: BioMAP Diversity Plus: MyoF Assay for Vascular cell adhesion molecule 1 (VCAM1) Biomarker Activity (AID 2284231); conditions: primary human lung fibroblasts
# Summary of the method: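 Primary human lung fibroblasts (BioMAP MyoF system) dosed with chemical, VCAM-1 measured by ELISA 24 hours later. Fitted in the positive direction against DMSO; parallel SRB staining assessed cytotoxicity.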
# [8] = CCTE_Mundy_HCI_Cortical_NOG_NeuriteCount: CCTE's Neurite Outgrowth Assay in rat cortical cells for Neurite Count, Mundy Lab (AID 2284212);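 also: cells fixed about two days after chemical exposure began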
# Summary of the method: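 Neurite number per cell from high-content imaging of betaIII-tubulin immunostaining, with Hoechst nuclear counterstain.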
# [9] = CCTE_Mundy_HCI_Cortical_Synap_Neur_Matur_NeuriteLength: CCTE's Synaptogenesis and Neurite Maturation Assay in rat cortical cells for Neurite Length, Mundy Lab (AID 2284214)
# Summary of the method: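 Neurite length in rat primary cortical cultures is imaged after MAP2, synaptophysin and Hoechst staining. Dosing starts DIV 7, ending DIV 12; DMSO serves as negative control and baseline.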
# [10] = CCTE_Mundy_HCI_Cortical_Synap_Neur_Matur_NeuriteSpotCountPerNeuron: CCTE's Synaptogenesis and Neurite Maturation Assay in rat cortical cells for Neurite Spot Count per Neuron Count, Mundy Lab (AID 2284215)
# Summary of the method: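 Rat primary cortical cultures given AraC at DIV 5, dosed from DIV 7 to DIV 12 with media change. Fixed, stained for MAP2, synaptophysin and Hoechst; neurite-associated synaptophysin puncta per neuron quantified by high-content imaging versus DMSO.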
# [11] = TAMU_PeakParms_SingleDonor1434_Chronotropy: Texas A&M University (TAMU) 1.5-hr Human Induced Pluripotent Stem Cell (iPSC)-derived Cardiomyocytes Calcium (Ca+2) Flux Assay for Cardiotoxicity: Chronotropy (changes in peak frequency) (AID 2284217); conditions: actives raise or lower the signal
# Summary of the method: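 Beat rate, as mean Ca2+-flux peak frequency, was read from donor 1434 iPSC cardiomyocytes 90 min after exposure to 0.2–100 uM test chemical (0.5% DMSO). Wells that stopped beating were excluded; EC05 from bidirectional DMSO-referenced fitting.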
# [12] = CCTE_Mundy_HCI_Cortical_Synap_Neur_Matur_SynapseCount: CCTE's Synaptogenesis and Neurite Maturation Assay in rat cortical cells for Synapse Count, Mundy Lab (AID 2284218)
# Summary of the method: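 Synapse count per neuron is measured in rat cortical neurons exposed to chemicals between DIV 7 and DIV 12, with glial growth arrested by AraC at DIV 5. Synaptophysin and MAP2 staining is imaged automatically; activity is fitted relative to DMSO.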
# [13] = CCTE_Mundy_HCI_hN2_NOG_NeuriteLength: CCTE's Neurite Outgrowth Assay in human hN2 cells for Neurite Length, Mundy Lab (AID 2284220; active = hit-call score of the fitted dose curve at least 0.9, where 1 is the maximum)
# Summary of the method: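 Using βIII-tubulin immunofluorescence and Hoechst nuclear counterstain, this component quantifies neurite length in hNP1-derived neurons.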
# [14] = CCTE_Mundy_HCI_hN2_NOG_NeuronCount: CCTE's Neurite Outgrowth Assay in human hN2 cells for Neuron Count, Mundy Lab (AID 2284221; active = hit-call score of the fitted dose curve at least 0.9, where 1 is the maximum)
# Summary of the method: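 Read-out is the number of betaIII-tubulin-positive neurons imaged by automated high-content analysis, with DMSO as negative control.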
# [15] = CCTE_Mundy_HCI_Cortical_Synap_Neur_Matur_NeuriteCount: CCTE's Synaptogenesis and Neurite Maturation Assay in rat cortical cells for Neurite Count, Mundy Lab (AID 2284222);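 also: exposure from day 7 to day 12 in vitro with readout at day 12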
# Summary of the method: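 Rat cortical neurons, 96-well; AraC DIV 5; chemical + media change DIV 7; end DIV 12. Fix PFA/Hoechst, anti-MAP2 + anti-synaptophysin IF. HCI neurite count vs DMSO baseline.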
# [16] = CCTE_Mundy_HCI_Cortical_Synap_Neur_Matur_CellBodySpotCount: CCTE's Synaptogenesis and Neurite Maturation Assay in rat cortical cells for Cell Body Spot Count, Mundy Lab (AID 2284223)
# Summary of the method: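 Primary rat cortical cultures, AraC added at DIV 5; dosed DIV 7 through DIV 12 […]. Fixed, stained for MAP2 and synaptophysin with Hoechst; cell body-associated synaptophysin puncta per neuron counted by high-content imaging, loss vs DMSO.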
# [17] = CCTE_Mundy_HCI_Cortical_NOG_NeuriteLength: CCTE's Neurite Outgrowth Assay in rat cortical cells for Neurite Length, Mundy Lab (AID 2284213)
# Summary of the method: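 Neurite length was read by high-content imaging of βIII-tubulin-labelled neurites in rat primary cortical cultures. Activity was fitted relative to DMSO.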
# [18] = TAMU_HCS_1.5hr_SingleDonor1434_Cytotoxicity: Cytotoxicity Assessment using High-content Screening (HCS) Fluorescent Imaging for the Texas A&M University (TAMU) 1.5-hr Human Induced Pluripotent Stem Cell (iPSC)-derived Cardiotoxicity Assay (AID 2284234; active = hit-call score of the fitted dose curve at least 0.9, where 1 is the maximum)
# Summary of the method: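 Human iPSC-derived cardiomyocytes dosed at 0.2, 1, 10, 100 uM final (0.5% DMSO) for 90 min at 37 C. Hoechst 33342-stained nuclei counted by 10x high-content imaging; POD is EC10, a 10% drop in total cell count versus DMSO.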
# [19] = TAMU_PeakParms_SingleDonor1434_QT: Texas A&M University (TAMU) 1.5-hr Human Induced Pluripotent Stem Cell (iPSC)-derived Cardiomyocytes Calcium (Ca+2) Flux Assay for Cardiotoxicity: QT (decay-rise ratio) (AID 2284235; active = hit-call score of the fitted dose curve at least 0.9, where 1 is the maximum)
# Summary of the method: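 iPSC-derived cardiomyocytes (single donor 1434) dosed at 0.2, 1, 10, 100 uM final in 0.5% DMSO, 90 min at 37C. Ca2+ flux fluorescence decay/rise ratio; EC05 (5% increase versus DMSO) as POD, excluding beat-arrest and severe-notch data.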
# [20] = CCTE_Mundy_HCI_hN2_NOG_NeuriteCount: CCTE's Neurite Outgrowth Assay in human hN2 cells for Neurite Count, Mundy Lab (AID 2284219; active = hit-call score of the fitted dose curve at least 0.9, where 1 is the maximum)
# Summary of the method: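 In this morphology assay, hNP1-derived neurons received test chemical 2 h post-plating and were fixed two days later in warm paraformaldehyde/sucrose containing Hoechst 33342. Neurites, labelled by rabbit anti-βIII-tubulin (1:800) and Alexa Fluor-488 (1:500), were counted automatically.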
# Tumor necrosis factor (Homo sapiens), sequence (P01375 whole entry, looked up): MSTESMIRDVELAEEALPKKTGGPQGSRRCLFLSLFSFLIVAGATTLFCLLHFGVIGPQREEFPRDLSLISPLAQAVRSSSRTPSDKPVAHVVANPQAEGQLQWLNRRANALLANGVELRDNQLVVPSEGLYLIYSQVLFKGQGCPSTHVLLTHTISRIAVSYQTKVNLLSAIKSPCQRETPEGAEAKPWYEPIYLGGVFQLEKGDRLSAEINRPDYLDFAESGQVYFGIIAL
compound,measurement,setting,value
Cn1cnc([N+](=O)[O-])c1Sc1ncnc2nc[nH]c12,AC50,[1],8.01 µM (active)
same,outcome,[1],inactive
same,AC50,[2],206 nM (active) and 716 nM (active)
same,AC50,[3],10.5 µM (active) and 5.28 µM (active)
same,AC50,[4],8.87 µM (active) and 12.6 µM (active)
same,AC50,[5],12.6 µM (active) and 10.3 µM (active)
same,AC50,[6],12.6 µM (active)
same,outcome,[7],inactive
O=C1CCC(N2C(=O)c3ccccc3C2=O)C(=O)N1 (stereo not given),outcome,[8],inactive
same,outcome,[9],inactive
same,outcome,[10],inactive
same,outcome,[11],inactive
same,outcome,[12],inactive
same,outcome,[13],inactive
same,outcome,[14],inactive
same,outcome,[15],inactive
same,outcome,[16],inactive
CC[C@H]1OC(=O)[C@H](C)[C@@H](O[C@H]2C[C@@](C)(OC)[C@@H](O)[C@H](C)O2)[C@H](C)[C@@H](O[C@@H]2O[C@H](C)C[C@H](N(C)C)[C@H]2O)[C@](C)(O)C[C@@H](C)C(=O)[C@H](C)[C@@H](O)[C@]1(C)O,outcome,[8],inactive
same,outcome,[17],inactive
same,outcome,[9],inactive
same,outcome,[10],inactive
same,outcome,[12],inactive
same,outcome,[15],inactive
same,outcome,[16],inactive
CCCCCCc1ccc(O)cc1O,outcome,[11],inactive
same,AC50,[18],50 µM (active)
same,outcome,[19],inactive
NC(=O)NO,outcome,[8],inactive
same,outcome,[17],inactive
same,outcome,[9],inactive
same,outcome,[10],inactive
same,outcome,[11],inactive
same,outcome,[12],inactive
same,outcome,[20],inactive
same,outcome,[13],inactive
same,outcome,[15],inactive
same,outcome,[16],inactive
same,outcome,[19],inactive
O=P(OC(CCl)CCl)(OC(CCl)CCl)OC(CCl)CCl,outcome,[8],inactive
same,outcome,[17],inactive
same,outcome,[9],inactive
same,AC50,[10],2.98 µM (active)
same,AC50,[12],2.98 µM (active)
same,outcome,[15],inactive
same,outcome,[16],inactive
Cn1c(=O)c2c(ncn2C)n(C)c1=O,outcome,[8],inactive
same,outcome,[17],inactive
same,outcome,[9],inactive
same,outcome,[10],inactive
same,outcome,[12],inactive
same,outcome,[20],inactive
same,outcome,[13],inactive
same,outcome,[14],inactive
same,outcome,[15],inactive
same,outcome,[16],inactive
